Measurements from publication PMC7862700, “An all-to-all approach to the identification of sequence-specific readers for epigenetic DNA modifications on cytosine”.

Legend:
Experiment in all cases: DAPPL (digital affinity profiling via proximity ligation, sequencing); 10 mM Tris-HCl pH 7.5, 50 mM NaCl, 1 mM DTT, 4% glycerol, room temperature, 30 min; GST-TFs on glutathione beads, 16-mer random dsDNA library, 0.1% formaldehyde crosslink after washing; high values mean tight binding
Conditions in all cases: protein: recombinant; tags: N-terminal GST; dsDNA, one strand shown
FEV = molecular target: T1, FEV (Homo sapiens, UniProt Q99581 1-238)
T1 sequence: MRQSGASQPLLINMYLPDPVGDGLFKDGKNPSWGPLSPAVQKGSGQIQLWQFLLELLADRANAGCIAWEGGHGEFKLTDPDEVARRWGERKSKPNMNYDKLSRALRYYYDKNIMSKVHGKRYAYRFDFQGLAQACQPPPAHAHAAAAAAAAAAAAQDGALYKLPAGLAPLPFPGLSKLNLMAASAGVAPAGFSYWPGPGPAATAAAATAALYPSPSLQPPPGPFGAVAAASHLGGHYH
Method in brief: (§1)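 Sequencing on an Illumina NextSeq500 followed washing, crosslinking with 0.1% formaldehyde, proximity ligation (BsaI/T4 ligase, 1 h, 37 °C) and PCR amplification of pools that had been incubated for 30 min at room temperature with 200 nmole of a random double-stranded 16-mer DNA library in Tris/NaCl/DTT/glycerol buffer. Each pool held DNA-barcoded human transcription factors, expressed in yeast as GST fusions and captured on glutathione beads, plus a tag-only sample. Binding signal is a hexamer's read frequency for a factor divided by its frequency in the tag-only sample.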

ETV5 = ETV5 (Homo sapiens, UniProt P41161 1-510)
Method in brief: as §1

SPIC = molecular target: T2, SPIC (Homo sapiens, UniProt Q8N5J4 1-248)
T2 sequence: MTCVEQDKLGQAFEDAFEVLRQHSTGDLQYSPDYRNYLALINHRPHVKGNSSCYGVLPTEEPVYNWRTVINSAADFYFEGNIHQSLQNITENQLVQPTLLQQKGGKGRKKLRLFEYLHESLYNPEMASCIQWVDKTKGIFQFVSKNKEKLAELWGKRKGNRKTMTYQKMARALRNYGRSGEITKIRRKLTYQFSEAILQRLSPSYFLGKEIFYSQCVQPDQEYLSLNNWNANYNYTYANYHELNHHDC
Method in brief: as §1

ELF4 = ELF4 (Homo sapiens, UniProt Q99607 1-663)
Method in brief: as §1

ELK4 = molecular target: T3, ELK4 (Homo sapiens, UniProt P28324-2 1-405)
T3 sequence: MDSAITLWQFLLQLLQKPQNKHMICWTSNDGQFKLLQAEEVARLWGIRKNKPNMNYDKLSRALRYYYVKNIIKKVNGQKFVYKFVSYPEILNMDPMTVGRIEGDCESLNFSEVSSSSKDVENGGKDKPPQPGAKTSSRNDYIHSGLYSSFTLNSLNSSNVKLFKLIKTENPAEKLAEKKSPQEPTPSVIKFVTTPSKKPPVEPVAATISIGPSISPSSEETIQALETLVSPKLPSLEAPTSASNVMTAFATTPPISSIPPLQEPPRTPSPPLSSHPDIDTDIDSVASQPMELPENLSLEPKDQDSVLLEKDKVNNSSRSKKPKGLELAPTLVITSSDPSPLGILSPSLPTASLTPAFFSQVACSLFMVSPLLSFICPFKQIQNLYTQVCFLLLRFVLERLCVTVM
Method in brief: as §1

ETV2 = molecular target: T4, ETV2 (Homo sapiens, UniProt O00321 1-342)
T4 sequence: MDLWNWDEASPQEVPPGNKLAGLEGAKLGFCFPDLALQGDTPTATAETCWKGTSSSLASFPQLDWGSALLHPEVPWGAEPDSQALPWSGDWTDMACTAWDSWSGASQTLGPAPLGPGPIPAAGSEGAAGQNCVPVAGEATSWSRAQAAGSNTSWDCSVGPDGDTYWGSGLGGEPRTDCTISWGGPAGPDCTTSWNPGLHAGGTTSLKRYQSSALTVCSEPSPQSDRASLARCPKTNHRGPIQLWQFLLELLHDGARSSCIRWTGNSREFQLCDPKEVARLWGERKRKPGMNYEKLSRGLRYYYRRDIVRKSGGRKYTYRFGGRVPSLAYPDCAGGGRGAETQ
Method in brief: as §1

ELF3 = molecular target: T5, ELF3 (Homo sapiens, UniProt P78545 1-371)
T5 sequence: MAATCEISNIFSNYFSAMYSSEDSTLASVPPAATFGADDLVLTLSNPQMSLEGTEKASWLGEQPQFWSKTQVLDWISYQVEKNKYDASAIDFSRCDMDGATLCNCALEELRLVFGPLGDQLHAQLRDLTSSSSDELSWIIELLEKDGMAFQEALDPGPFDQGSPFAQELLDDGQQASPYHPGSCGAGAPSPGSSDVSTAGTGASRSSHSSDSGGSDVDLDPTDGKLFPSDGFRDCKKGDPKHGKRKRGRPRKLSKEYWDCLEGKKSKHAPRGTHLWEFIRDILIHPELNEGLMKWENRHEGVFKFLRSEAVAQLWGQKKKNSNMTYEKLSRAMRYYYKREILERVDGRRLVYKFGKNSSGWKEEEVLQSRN
Method in brief: as §1

CRX = CRX (Homo sapiens, UniProt O43186 1-299)
Method in brief: as §1

ETV1 = ETV1 (Homo sapiens, UniProt P50549 1-477)
Method in brief: as §1

ERF = molecular target: T6, ERF (Homo sapiens, UniProt P50548 1-548)
T6 sequence: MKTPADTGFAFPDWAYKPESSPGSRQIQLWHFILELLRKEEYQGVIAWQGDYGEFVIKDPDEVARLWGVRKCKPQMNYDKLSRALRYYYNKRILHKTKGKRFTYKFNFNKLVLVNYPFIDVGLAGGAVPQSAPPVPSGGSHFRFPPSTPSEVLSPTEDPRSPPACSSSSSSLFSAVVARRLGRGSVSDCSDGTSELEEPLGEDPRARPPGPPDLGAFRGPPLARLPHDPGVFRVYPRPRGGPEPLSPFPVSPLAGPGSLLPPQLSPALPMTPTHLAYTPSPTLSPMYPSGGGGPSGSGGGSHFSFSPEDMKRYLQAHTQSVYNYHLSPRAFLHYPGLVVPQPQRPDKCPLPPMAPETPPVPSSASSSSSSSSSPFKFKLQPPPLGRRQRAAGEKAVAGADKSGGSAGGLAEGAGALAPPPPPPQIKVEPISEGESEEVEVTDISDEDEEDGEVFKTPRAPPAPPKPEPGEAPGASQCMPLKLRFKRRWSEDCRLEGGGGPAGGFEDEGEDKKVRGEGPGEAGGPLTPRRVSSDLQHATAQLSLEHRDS
Method in brief: as §1

ETV3L = molecular target: T7, ETV3L (Homo sapiens, UniProt Q6ZN32 1-361)
T7 sequence: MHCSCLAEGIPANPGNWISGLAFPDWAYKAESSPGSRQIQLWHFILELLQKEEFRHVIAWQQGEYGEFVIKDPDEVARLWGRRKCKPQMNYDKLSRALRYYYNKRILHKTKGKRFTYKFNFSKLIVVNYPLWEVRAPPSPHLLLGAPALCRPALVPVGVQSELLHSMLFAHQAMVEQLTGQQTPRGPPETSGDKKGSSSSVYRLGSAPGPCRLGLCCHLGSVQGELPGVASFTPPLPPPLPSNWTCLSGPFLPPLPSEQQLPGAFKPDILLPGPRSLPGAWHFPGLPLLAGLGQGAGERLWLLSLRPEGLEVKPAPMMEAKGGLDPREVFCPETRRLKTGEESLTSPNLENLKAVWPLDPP
Method in brief: as §1

ETS2 = molecular target: T8, ETS2 (Homo sapiens, UniProt P15036 1-469)
T8 sequence: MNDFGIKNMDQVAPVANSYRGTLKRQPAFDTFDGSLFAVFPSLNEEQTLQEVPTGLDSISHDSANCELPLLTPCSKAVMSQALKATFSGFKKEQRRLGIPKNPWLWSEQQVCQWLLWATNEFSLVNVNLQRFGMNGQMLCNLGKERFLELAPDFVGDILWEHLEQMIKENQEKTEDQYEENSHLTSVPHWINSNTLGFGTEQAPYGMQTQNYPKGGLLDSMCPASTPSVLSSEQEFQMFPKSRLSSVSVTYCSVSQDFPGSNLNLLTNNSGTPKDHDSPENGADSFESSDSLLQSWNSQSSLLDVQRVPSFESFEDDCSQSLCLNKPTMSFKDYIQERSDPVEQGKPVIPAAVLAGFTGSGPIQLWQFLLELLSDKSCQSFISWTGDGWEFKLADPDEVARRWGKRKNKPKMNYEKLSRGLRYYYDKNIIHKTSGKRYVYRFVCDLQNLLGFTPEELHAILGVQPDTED
Method in brief: as §1

SPDEF = molecular target: T9, SPDEF (Homo sapiens, UniProt O95238 1-335)
T9 sequence: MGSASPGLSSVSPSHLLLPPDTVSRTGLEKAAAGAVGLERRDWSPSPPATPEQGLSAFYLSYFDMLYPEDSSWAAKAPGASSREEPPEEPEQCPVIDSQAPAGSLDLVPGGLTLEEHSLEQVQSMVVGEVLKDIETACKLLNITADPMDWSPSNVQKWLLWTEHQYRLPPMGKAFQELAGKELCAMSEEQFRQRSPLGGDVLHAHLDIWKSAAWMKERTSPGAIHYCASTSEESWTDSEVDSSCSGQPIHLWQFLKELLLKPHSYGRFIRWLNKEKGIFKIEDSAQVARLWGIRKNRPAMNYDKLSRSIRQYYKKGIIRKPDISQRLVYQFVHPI
Method in brief: as §1

ETV7 = molecular target: T10, ETV7 (Homo sapiens, UniProt Q9Y603 1-341)
T10 sequence: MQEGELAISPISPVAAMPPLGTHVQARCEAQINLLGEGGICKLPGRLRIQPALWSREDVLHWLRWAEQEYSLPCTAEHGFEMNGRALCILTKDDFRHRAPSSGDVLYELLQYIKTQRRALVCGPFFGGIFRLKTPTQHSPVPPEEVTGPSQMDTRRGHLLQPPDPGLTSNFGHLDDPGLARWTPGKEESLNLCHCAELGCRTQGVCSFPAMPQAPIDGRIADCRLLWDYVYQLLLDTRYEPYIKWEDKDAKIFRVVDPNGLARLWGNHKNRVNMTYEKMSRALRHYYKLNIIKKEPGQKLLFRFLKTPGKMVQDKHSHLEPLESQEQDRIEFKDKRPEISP
Method in brief: as §1

ELF5 = molecular target: T11, ELF5 (Homo sapiens, UniProt Q9UKW6-2 1-255)
T11 sequence: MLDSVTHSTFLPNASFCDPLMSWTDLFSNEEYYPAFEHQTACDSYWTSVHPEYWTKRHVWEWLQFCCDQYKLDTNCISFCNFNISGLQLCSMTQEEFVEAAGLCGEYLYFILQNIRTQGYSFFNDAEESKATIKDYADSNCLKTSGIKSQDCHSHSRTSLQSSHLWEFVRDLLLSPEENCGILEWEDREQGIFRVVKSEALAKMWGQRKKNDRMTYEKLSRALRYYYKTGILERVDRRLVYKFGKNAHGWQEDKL
Method in brief: as §1

ETV3 = molecular target: T12, ETV3 (Homo sapiens, UniProt P41162-2 1-143)
T12 sequence: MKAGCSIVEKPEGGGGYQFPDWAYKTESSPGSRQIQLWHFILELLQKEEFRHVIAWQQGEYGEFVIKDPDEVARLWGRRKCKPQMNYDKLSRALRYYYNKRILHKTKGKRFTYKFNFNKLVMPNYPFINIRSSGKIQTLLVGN
Method in brief: as §1

ETV6 = ETV6 (Homo sapiens, UniProt P41212 1-452)
Method in brief: as §1

ETV6, sequence (P41212 whole entry): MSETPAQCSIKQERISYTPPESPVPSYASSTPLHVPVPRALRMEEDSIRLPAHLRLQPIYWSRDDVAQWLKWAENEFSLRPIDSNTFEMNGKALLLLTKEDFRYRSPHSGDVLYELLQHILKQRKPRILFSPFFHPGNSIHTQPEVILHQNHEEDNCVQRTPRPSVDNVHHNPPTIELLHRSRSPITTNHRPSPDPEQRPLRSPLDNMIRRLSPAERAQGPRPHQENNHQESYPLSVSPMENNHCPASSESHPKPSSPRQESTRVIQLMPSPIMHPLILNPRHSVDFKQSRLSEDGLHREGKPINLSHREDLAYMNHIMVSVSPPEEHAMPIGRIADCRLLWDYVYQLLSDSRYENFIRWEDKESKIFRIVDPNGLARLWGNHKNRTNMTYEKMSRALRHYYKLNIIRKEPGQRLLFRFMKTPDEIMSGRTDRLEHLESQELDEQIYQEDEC
ELF4, sequence (Q99607 whole entry): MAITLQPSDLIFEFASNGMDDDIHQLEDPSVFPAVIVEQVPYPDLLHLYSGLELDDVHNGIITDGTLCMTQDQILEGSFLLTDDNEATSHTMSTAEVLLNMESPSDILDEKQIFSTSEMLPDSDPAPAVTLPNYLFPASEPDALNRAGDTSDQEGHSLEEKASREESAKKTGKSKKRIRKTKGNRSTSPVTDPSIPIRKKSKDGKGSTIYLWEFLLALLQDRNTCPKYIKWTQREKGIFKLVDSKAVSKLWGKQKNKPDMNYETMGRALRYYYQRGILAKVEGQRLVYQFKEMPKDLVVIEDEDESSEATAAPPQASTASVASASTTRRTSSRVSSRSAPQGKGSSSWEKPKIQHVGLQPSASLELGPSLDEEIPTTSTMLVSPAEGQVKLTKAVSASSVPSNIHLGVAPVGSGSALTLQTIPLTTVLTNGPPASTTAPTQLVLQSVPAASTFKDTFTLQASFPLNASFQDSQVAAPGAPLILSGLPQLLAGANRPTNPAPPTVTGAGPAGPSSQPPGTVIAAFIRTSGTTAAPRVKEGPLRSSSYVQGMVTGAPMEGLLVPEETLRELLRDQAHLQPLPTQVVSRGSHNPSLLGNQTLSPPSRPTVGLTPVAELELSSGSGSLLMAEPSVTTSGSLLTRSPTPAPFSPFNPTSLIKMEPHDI
CRX, sequence (O43186 whole entry): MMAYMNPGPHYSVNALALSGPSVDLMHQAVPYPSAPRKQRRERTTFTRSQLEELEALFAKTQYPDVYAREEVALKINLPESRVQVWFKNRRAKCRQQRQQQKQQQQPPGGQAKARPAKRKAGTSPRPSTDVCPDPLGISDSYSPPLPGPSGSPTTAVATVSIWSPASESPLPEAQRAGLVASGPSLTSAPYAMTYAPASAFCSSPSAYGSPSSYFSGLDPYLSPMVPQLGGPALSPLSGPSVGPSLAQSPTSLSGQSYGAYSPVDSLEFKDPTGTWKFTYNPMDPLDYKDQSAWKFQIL
ETV1, sequence (P50549 whole entry): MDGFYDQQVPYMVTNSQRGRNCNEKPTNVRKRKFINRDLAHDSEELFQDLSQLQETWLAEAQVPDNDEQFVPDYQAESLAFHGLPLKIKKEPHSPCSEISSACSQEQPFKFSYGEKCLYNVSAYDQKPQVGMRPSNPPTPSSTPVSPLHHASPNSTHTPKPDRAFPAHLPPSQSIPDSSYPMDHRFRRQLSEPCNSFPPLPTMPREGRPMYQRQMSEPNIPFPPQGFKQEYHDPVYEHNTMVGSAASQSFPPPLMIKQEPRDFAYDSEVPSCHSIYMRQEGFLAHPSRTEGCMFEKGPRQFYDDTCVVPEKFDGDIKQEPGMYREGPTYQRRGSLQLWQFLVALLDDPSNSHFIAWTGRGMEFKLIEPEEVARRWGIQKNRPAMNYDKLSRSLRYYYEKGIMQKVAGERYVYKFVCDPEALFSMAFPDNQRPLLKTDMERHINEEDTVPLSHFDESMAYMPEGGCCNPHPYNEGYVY
ETV5, sequence (P41161 whole entry): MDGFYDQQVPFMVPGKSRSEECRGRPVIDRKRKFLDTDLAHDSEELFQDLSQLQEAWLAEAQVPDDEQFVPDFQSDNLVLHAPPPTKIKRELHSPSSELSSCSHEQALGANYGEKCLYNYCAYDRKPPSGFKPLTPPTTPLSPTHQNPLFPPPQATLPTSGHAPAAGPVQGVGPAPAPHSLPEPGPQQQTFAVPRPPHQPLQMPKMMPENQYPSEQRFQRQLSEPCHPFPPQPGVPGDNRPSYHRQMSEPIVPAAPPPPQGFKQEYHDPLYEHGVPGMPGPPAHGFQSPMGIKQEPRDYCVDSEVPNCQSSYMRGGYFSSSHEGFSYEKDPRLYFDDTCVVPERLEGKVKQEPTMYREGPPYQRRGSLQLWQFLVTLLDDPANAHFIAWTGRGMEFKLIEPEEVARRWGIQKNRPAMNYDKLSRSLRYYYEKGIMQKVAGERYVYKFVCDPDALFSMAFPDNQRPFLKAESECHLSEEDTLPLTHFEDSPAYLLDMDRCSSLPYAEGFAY

TCACCC
binding signal (FEV): 1.15 fold enrichment (6-mer frequency, TF over GST control) | binding signal (ETV5): 1.18 fold enrichment (6-mer frequency, TF over GST control) | binding signal (SPIC): 1.13 fold enrichment (6-mer frequency, TF over GST control) | binding signal (ELF4): 1.21 fold enrichment (6-mer frequency, TF over GST control) | binding signal (ELK4): 1.16 fold enrichment (6-mer frequency, TF over GST control) | binding signal (ETV2): 1.01 fold enrichment (6-mer frequency, TF over GST control) | binding signal (ELF3): 1.16 fold enrichment (6-mer frequency, TF over GST control) | binding signal (CRX): 1.02 fold enrichment (6-mer frequency, TF over GST control) | binding signal (ETV1): 1.18 fold enrichment (6-mer frequency, TF over GST control) | binding signal (ERF): 1.2 fold enrichment (6-mer frequency, TF over GST control) | binding signal (ETV3L): 1.16 fold enrichment (6-mer frequency, TF over GST control) | binding signal (ETS2): 1.13 fold enrichment (6-mer frequency, TF over GST control) | binding signal (SPDEF): 1.23 fold enrichment (6-mer frequency, TF over GST control) | binding signal (ETV7): 1.04 fold enrichment (6-mer frequency, TF over GST control) | binding signal (ELF5): 1.07 fold enrichment (6-mer frequency, TF over GST control) | binding signal (ETV3): 1.14 fold enrichment (6-mer frequency, TF over GST control) | binding signal (ETV6): 1.05 fold enrichment (6-mer frequency, TF over GST control)

CCTCGG
binding signal (FEV): 1.07 fold enrichment (6-mer frequency, TF over GST control) | binding signal (ETV5): 1.2 fold enrichment (6-mer frequency, TF over GST control) | binding signal (SPIC): 1.1 fold enrichment (6-mer frequency, TF over GST control) | binding signal (ELF4): 1.25 fold enrichment (6-mer frequency, TF over GST control) | binding signal (ELK4): 1.24 fold enrichment (6-mer frequency, TF over GST control) | binding signal (ETV2): 1.24 fold enrichment (6-mer frequency, TF over GST control) | binding signal (ELF3): 1.3 fold enrichment (6-mer frequency, TF over GST control) | binding signal (CRX): 1.02 fold enrichment (6-mer frequency, TF over GST control) | binding signal (ETV1): 1.28 fold enrichment (6-mer frequency, TF over GST control) | binding signal (ERF): 1.23 fold enrichment (6-mer frequency, TF over GST control) | binding signal (ETV3L): 1.23 fold enrichment (6-mer frequency, TF over GST control) | binding signal (ETS2): 1.23 fold enrichment (6-mer frequency, TF over GST control) | binding signal (SPDEF): 1.04 fold enrichment (6-mer frequency, TF over GST control) | binding signal (ETV7): 1.11 fold enrichment (6-mer frequency, TF over GST control) | binding signal (ELF5): 1.2 fold enrichment (6-mer frequency, TF over GST control) | binding signal (ETV3): 1.05 fold enrichment (6-mer frequency, TF over GST control) | binding signal (ETV6): 1.24 fold enrichment (6-mer frequency, TF over GST control)
